Tests used:
[1] = biological target: Ribosomal protein S6 kinase alpha-6 (Homo sapiens) (UniProt Q9UK32); settings: at 1 µM;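 note: each value is a mean inhibition of RSK4 from a GSK PKIS panel screen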
[2] = biological target: T1, Serine/threonine-protein kinase Sgk1 (Homo sapiens) (UniProt O00141); settings: at 0.1 µM
T1 sequence (whole entry): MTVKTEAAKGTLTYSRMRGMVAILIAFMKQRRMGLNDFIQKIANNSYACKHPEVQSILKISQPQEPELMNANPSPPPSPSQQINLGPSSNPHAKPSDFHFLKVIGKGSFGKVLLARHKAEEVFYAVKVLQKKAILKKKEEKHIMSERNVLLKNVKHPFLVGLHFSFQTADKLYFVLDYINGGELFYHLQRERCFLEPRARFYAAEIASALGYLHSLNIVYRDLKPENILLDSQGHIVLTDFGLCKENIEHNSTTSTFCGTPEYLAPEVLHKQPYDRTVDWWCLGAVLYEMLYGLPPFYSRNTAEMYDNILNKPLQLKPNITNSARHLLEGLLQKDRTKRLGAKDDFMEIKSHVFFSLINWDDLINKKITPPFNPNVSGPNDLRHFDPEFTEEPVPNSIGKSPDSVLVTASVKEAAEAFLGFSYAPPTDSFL

[3] = biological target: T1, Serine/threonine-protein kinase Sgk1 (Homo sapiens); settings: at 1 µM
[4] = biological target: T2, Serine/threonine-protein kinase Sgk2 (Homo sapiens) (UniProt Q9HBY8); settings: at 0.1 µM
T2 sequence (whole entry): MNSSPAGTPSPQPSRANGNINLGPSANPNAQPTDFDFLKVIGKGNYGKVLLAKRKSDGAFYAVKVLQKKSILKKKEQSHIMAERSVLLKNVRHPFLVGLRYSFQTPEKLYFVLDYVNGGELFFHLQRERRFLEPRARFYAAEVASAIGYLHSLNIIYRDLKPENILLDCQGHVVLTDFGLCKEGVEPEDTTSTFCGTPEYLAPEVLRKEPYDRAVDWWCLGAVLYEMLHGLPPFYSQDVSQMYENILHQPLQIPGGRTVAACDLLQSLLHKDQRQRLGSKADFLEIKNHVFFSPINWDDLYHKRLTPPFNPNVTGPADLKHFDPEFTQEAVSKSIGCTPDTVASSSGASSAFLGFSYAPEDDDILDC

[5] = biological target: T2, Serine/threonine-protein kinase Sgk2 (Homo sapiens); settings: at 1 µM
[6] = biological target: T3, Serine/threonine-protein kinase Sgk3 (Homo sapiens) (UniProt Q96BR1); settings: at 0.1 µM
T3 sequence (whole entry): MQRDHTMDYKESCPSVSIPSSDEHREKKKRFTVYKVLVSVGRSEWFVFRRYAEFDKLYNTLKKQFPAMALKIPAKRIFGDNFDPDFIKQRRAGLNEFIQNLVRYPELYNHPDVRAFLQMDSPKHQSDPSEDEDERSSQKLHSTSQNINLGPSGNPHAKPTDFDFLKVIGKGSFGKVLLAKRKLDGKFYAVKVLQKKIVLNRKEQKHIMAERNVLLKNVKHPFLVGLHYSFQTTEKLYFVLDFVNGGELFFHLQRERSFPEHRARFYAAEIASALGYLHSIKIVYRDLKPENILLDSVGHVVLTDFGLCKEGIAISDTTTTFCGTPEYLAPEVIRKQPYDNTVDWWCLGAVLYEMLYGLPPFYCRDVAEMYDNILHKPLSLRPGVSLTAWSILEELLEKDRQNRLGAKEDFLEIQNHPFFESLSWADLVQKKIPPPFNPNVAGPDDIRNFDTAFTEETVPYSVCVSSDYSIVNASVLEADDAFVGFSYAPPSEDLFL

[7] = biological target: T3, Serine/threonine-protein kinase Sgk3 (Homo sapiens); settings: at 1 µM
[8] = biological target: 5'-AMP-activated protein kinase catalytic subunit alpha-1 (Homo sapiens) (UniProt Q13131); settings: at 0.1 µM
[9] = biological target: 5'-AMP-activated protein kinase catalytic subunit alpha-1 (Homo sapiens) (UniProt Q13131); settings: at 1 µM
[10] = biological target: 5'-AMP-activated protein kinase catalytic subunit alpha-2 (Homo sapiens) (UniProt P54646); settings: at 0.1 µM
[11] = biological target: 5'-AMP-activated protein kinase catalytic subunit alpha-2 (Homo sapiens) (UniProt P54646); settings: at 1 µM
[12] = biological target: T4, NUAK family SNF1-like kinase 1 (Homo sapiens) (UniProt O60285); settings: at 0.1 µM
T4 sequence (whole entry): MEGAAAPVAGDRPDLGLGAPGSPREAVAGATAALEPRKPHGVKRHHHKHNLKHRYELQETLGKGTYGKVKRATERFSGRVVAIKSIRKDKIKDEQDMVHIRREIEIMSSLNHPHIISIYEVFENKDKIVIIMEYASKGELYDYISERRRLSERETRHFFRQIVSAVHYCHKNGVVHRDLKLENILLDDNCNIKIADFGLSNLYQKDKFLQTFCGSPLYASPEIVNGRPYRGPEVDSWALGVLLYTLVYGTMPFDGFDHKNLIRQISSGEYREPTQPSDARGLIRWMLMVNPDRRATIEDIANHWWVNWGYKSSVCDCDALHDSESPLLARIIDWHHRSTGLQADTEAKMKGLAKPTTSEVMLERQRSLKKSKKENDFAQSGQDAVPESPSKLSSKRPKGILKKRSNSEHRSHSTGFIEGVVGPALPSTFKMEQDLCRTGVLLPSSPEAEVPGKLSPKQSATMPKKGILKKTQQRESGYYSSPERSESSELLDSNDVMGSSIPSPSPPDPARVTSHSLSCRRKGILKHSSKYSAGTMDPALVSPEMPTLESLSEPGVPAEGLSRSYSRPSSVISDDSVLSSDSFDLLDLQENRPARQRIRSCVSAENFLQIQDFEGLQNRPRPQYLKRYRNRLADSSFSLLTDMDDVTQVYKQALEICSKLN

[13] = biological target: T4, NUAK family SNF1-like kinase 1 (Homo sapiens); settings: at 1 µM
[14] = biological target: T5, Serine/threonine-protein kinase BRSK1 (Homo sapiens) (UniProt Q8TDC3); settings: at 0.1 µM
T5 sequence (whole entry): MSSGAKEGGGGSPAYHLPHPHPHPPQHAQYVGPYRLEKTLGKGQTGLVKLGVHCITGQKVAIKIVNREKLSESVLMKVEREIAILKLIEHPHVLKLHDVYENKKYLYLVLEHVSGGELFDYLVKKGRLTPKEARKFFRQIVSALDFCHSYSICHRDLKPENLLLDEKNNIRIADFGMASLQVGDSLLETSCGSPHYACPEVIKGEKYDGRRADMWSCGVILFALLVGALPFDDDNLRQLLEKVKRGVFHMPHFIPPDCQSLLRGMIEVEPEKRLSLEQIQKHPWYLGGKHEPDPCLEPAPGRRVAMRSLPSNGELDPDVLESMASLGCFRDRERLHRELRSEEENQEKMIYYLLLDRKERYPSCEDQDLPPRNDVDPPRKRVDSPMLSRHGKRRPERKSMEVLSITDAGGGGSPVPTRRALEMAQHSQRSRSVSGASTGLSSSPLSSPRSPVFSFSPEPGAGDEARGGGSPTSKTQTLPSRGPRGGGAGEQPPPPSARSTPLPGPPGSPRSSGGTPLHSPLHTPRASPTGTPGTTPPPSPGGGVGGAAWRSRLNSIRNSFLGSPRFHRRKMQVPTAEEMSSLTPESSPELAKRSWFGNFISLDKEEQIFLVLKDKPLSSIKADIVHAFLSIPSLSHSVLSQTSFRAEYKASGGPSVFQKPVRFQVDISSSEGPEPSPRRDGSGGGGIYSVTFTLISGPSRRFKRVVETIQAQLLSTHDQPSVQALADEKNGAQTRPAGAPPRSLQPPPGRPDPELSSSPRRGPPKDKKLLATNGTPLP

[15] = biological target: T5, Serine/threonine-protein kinase BRSK1 (Homo sapiens); settings: at 1 µM
[16] = biological target: T6, Serine/threonine-protein kinase BRSK2 (Homo sapiens) (UniProt Q8IWQ3); settings: at 0.1 µM
T6 sequence (whole entry): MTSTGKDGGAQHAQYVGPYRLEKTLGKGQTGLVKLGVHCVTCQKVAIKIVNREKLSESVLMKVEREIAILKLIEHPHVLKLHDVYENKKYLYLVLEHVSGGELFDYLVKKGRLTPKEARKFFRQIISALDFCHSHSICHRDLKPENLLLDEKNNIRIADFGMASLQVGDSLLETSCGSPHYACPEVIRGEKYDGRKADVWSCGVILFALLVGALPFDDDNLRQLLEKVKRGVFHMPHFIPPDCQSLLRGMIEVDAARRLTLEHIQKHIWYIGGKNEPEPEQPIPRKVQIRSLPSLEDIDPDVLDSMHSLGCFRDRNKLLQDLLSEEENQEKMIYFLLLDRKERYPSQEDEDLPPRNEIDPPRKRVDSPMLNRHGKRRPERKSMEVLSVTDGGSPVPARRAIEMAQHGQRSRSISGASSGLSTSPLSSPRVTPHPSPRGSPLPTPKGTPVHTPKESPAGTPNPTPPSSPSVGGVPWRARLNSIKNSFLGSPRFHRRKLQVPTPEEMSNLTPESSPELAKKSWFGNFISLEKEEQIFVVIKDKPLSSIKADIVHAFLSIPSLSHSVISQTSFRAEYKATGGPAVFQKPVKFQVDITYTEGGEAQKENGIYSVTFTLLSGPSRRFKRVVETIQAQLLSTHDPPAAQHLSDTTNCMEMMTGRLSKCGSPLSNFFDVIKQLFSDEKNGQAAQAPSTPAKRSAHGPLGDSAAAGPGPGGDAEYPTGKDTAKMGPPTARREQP

[17] = biological target: T6, Serine/threonine-protein kinase BRSK2 (Homo sapiens); settings: at 1 µM
[18] = biological target: Calcium/calmodulin-dependent protein kinase type 1D (Homo sapiens) (UniProt Q8IU85); settings: at 0.1 µM
[19] = biological target: Calcium/calmodulin-dependent protein kinase type 1D (Homo sapiens) (UniProt Q8IU85); settings: at 1 µM
[20] = biological target: Calcium/calmodulin-dependent protein kinase type II subunit alpha (Homo sapiens) (UniProt Q9UQM7); settings: at 0.1 µM;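 note: reported values are averages (mean inhibition of CAMK2A)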
Calcium/calmodulin-dependent protein kinase type II subunit alpha (Homo sapiens), sequence (Q9UQM7 whole entry): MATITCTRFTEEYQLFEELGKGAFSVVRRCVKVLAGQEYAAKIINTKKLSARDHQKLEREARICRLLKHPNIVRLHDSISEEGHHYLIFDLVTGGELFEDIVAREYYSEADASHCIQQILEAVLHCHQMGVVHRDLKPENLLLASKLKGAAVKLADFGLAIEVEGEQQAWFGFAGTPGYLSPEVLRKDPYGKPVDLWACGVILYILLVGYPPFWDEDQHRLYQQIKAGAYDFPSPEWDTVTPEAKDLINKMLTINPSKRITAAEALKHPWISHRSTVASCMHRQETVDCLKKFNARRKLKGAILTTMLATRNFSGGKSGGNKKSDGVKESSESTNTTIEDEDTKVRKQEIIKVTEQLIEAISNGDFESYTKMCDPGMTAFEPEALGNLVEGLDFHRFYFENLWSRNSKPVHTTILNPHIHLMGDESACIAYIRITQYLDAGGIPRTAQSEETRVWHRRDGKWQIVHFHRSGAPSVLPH

Ribosomal protein S6 kinase alpha-6 (Homo sapiens), sequence (Q9UK32 whole entry): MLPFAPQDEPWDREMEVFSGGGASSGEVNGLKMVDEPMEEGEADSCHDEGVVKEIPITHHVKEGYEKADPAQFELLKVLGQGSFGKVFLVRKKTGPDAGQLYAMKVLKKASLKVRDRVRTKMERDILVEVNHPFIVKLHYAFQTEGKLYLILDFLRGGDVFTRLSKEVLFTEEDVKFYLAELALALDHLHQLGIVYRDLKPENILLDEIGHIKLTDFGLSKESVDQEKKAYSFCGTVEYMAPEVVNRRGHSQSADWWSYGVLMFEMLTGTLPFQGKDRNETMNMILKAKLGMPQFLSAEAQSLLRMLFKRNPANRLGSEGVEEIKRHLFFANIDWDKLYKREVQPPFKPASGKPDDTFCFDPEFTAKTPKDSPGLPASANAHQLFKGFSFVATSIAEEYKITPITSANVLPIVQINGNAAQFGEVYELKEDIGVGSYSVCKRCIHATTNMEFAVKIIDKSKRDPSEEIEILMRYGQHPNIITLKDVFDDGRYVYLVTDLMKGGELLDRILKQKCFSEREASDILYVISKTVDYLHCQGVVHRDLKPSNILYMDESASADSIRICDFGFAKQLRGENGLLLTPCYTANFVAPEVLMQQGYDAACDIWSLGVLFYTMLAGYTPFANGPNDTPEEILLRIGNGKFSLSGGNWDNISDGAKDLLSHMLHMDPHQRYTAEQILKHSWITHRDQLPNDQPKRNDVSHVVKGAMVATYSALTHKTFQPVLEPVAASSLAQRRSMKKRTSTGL
Calcium/calmodulin-dependent protein kinase type 1D (Homo sapiens), sequence (Q8IU85 whole entry, looked up): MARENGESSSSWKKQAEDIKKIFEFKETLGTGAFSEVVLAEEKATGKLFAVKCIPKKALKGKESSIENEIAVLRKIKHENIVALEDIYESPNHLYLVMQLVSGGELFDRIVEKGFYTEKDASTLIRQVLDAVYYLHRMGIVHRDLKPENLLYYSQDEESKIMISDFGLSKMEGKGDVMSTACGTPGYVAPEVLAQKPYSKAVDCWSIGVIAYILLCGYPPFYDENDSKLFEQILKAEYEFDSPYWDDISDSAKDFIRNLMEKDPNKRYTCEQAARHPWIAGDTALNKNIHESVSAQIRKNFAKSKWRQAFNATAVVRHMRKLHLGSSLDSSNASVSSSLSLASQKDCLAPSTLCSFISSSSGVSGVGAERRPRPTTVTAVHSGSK
5'-AMP-activated protein kinase catalytic subunit alpha-1 (Homo sapiens), sequence (Q13131 whole entry, looked up): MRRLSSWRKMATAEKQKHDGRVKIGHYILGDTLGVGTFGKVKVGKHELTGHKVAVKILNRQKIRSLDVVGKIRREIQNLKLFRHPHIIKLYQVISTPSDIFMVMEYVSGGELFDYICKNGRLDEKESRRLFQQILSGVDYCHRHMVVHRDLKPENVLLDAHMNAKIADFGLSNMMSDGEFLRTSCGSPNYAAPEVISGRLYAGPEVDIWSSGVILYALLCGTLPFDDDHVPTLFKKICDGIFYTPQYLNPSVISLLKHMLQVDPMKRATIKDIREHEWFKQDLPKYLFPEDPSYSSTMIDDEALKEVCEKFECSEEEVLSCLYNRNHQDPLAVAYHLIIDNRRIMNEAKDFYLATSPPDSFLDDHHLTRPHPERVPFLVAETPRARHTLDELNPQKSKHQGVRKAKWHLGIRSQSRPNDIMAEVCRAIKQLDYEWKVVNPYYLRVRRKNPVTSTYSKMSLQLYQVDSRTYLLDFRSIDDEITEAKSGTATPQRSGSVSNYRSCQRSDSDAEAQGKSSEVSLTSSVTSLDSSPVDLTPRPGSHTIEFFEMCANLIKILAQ
5'-AMP-activated protein kinase catalytic subunit alpha-2 (Homo sapiens), sequence (P54646 whole entry, looked up): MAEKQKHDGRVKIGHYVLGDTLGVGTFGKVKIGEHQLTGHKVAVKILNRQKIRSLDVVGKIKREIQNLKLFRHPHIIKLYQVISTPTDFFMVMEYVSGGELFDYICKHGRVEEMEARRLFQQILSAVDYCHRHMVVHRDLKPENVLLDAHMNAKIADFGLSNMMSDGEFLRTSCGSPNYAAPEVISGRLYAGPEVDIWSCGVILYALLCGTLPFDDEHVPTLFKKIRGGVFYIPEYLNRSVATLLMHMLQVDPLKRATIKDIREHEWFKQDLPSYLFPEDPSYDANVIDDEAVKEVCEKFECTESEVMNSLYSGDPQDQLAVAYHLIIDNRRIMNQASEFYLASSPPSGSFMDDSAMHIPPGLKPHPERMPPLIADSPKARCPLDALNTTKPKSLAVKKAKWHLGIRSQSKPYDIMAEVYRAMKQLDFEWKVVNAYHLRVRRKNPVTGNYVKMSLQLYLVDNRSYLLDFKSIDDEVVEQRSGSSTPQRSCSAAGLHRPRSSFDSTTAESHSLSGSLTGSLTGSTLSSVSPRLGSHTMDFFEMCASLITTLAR

Row | Compound | inhibition [1] [%] | inhibition [2] [%] | inhibition [3] [%] | inhibition [4] [%] | inhibition [5] [%] | inhibition [6] [%] | inhibition [7] [%] | inhibition [8] [%] | inhibition [9] [%] | inhibition [10] [%] | inhibition [11] [%] | inhibition [12] [%] | inhibition [13] [%] | inhibition [14] [%] | inhibition [15] [%] | inhibition [16] [%] | inhibition [17] [%] | inhibition [18] [%] | inhibition [19] [%] | inhibition [20] [%]
1 | N#Cc1c(NC(=O)CN2CCOCC2)sc2c1CCCC2 | 1.35 | 0.28 | 5.76 | 2.3 | 4.38 | 3.14 | 4.05 | 3.31 | 4.25 | 1.66 | 2.26 | 2.61 | 4.86 | 0.57 | 1.52 | 2.72 | 3.03 | -0.19 | 0.36 | 3.08
2 | COc1ccc(-c2cc3c(N)ncnc3o2)cc1 | 1.58 | 0.5 | -0.33 | -1.01 | 1.43 | -1.34 | -2.55 | 0.03 | 0.8 | 0.21 | -2.04 | 2.2 | 2.41 | -0.42 | -0.34 | 0.68 | 1.73 | 1.05 | 2.96 | -1.62
3 | Cc1ccc2c(-c3ccnc(Nc4ccccc4)n3)c(-c3ccc(F)cc3)nn2n1 | 4.74 | 2.01 | 1.69 | 2.15 | 3.69 | 2.63 | 2.1 | 2.48 | 2.15 | 0.59 | 3.36 | 1.74 | 6.31 | 1.47 | 1.77 | 1.27 | 0.62 | 0.93 | 1.34 | 4.27

— ChEMBL document CHEMBL1961873, “Compounds: GSK PKIS; Assays: Nanosyn kinase panel” (2012)
